Experimental findings from PubChem BioAssay (EPA / NIEHS) are described below.

Structures are written as SMILES. Records with an inconclusive call do not appear. Calls of active or inactive are those of the source. Rule for the calls: active = hit-call score of the fitted dose curve at least 0.9, where 1 is the maximum; inconclusive = response in the unintended direction; inactive = score below 0.9.

human Retinoid X Receptor beta (RXRb), RXRB (gene 6257), sequence (P28702 whole entry, looked up, the tested form may be a part): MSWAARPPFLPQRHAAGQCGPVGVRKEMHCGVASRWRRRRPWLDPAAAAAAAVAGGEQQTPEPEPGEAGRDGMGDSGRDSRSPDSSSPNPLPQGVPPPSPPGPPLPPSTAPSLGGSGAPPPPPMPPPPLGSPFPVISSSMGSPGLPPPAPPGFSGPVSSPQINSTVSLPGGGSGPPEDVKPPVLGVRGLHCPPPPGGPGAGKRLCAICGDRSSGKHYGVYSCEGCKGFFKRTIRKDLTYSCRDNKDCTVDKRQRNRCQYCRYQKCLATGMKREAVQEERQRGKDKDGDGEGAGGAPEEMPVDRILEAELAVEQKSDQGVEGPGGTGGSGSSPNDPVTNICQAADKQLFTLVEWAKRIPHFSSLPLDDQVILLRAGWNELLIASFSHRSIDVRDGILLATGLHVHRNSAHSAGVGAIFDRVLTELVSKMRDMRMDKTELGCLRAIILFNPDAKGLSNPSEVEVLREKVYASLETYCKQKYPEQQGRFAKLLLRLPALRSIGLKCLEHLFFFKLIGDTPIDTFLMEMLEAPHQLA

One test concerns the target human Retinoid X Receptor beta (RXRb), RXRB (gene 6257) (UniProt P28702). Briefly: ATG_RXRb_TRANS: Attagene TRANS-FACTORIAL HepG2 Assay for human Retinoid X Receptor beta (RXRb) (AID 2283013). Summed up:
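Transfect HepG2 with GAL4-UAS multi-reporter constructs (chimeric NR-Gal4, TRANS format); dose compound 24 h; isolate RNA, RT-PCR, FAM primer extension, HpaI digest; quantify by capillary electrophoresis; positive direction vs DMSO.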
With `CCCCCCCCCCC=CC#N`, the AC50 is 49.2 µM (active).
Take `Cc1cccc(N(C)C(=S)Oc2ccc3ccccc3c2)c1`: the AC50 was 32.6 µM (active).
With `COc1ccc([C@@H]2CC(=O)c3c(O)cc(O[C@@H]4O[C@H](CO[C@@H]5O[C@@H](C)[C@H](O)[C@@H](O)[C@H]5O)[C@@H](O)[C@H](O)[C@H]4O)cc3O2)cc1OC`, the compound was classed as inactive.
Still for that read-out and setting: the result for `NNC(=O)c1cccc(C(=O)NN)c1` reads “inactive”; that for `CN(C)c1ccc(C(=N)c2ccc(N(C)C)cc2)cc1`, “inactive”; that for `CC=CC(F)(F)C(F)(F)C(F)(F)F`, “inactive”.
On to `CC1(C)O[C@@H]2C[C@H]3[C@@H]4C[C@H](F)C5=CC(=O)CC[C@]5(C)[C@H]4[C@@H](O)C[C@]3(C)[C@]2(C(=O)CO)O1`, for which the AC50 is 31.8 µM (active).
As to `CC(CC=O)CCCC(C)(C)O` (configuration not stated), the outcome was inactive.
On to `Cc1cccc(C(=O)O)c1`, for which the result was inactive.
As for `CC(C)(C)C(=O)C=Cc1ccc(Cl)cc1`, the AC50 is 24.4 µM (active).
Consider `CCOC(=O)Cc1cccc2ccccc12`, for which the AC50 was 89.4 µM (active).
Regarding `CC=CCO`, the compound was called inactive.
On the same count and under the same terms, the result for `OCCN(CCO)c1ccccc1` reads “inactive”.
With `O=P(O)(O)Oc1ccccc1`, the compound was called inactive.
As to `CC(C)c1ccc2cc(C(C)C)ccc2c1`, the AC50 is 20.8 µM (active).
Regarding `O=C(O)CCCCCCCCCC(=O)O`, the call was inactive.
`CC(=O)[C@@]1(O)CC[C@H]2[C@@H]3C[C@H](C)C4=CC(=O)C=C[C@]4(C)[C@@]3(F)[C@@H](O)C[C@@]21C`: the call was inactive.
The same measure, in the same setting: the result for `C1=CCCC1` reads “inactive”.
With `Cc1cc(C)c(C)c(O)c1`, the compound was classed as inactive.
Same read-out and setting: as for `COc1c2ccoc2cc2oc(=O)ccc12`, the entry is “inactive”; as for `C=CC(=O)OCCOC(=O)C=C`, “inactive”.
On the same count and under the same terms, as for `C1=Cc2ccccc2C1`, the entry is “inactive”; as for `CC1(C)O[C@@H]2C[C@H]3[C@@H]4C[C@H](F)C5=CC(=O)C=C[C@]5(C)[C@@]4(F)[C@@H](O)C[C@]3(C)[C@]2(C(=O)CO)O1`, “inactive”; as for `CCCCCCCCCCOC(C)=O`, “inactive”.
On the same count and under the same terms, as for `ON(Cc1ccccc1)Cc1ccccc1`, the entry is “inactive”.
As to `CCCCCCCCCCc1ccccc1`, the half-maximal activity concentration (AC50) was 49.1 µM (active).
With `Cc1cc(=O)n(-c2ccccc2)n1C`, the call was inactive.
In the case of `COC(=O)c1c(C)cc(O)c(C)c1O`, the compound was called inactive.
As for `CC(=O)C=CC1C(C)=CCC(C)C1(C)C` (configuration not stated), the AC50 was 68.5 µM (active).
For the compound `Cc1cc(C)c(C)c(C)c1`, the compound was classed as inactive.
Same read-out and setting: the result for `CCOc1ccc(N)c([N+](=O)[O-])c1` reads “inactive”.
Regarding `CC(C)C1=CC2=CC[C@@H]3[C@](C)(CCC[C@@]3(C)C(=O)O)[C@H]2CC1`, the compound was called inactive.
Same read-out and setting: the result for `O=C1CCCCCN1SSN1CCCCCC1=O` reads “inactive”; that for `CC(C)=CCCC(C)C=O` (configuration not stated), “inactive”.
Regarding `CCC(C)OC(=O)c1ccc(O)cc1` (configuration not stated), the AC50 was 70.8 µM (active).
As for `CCCC(C)CCC(C)=O` (configuration not stated), the compound was classed as inactive.

For the next test, the target named is human Thyroid Receptor alpha (THRa1), THRA (gene 7067) (UniProt P10827). Briefly: ATG_THRa1_TRANS: Attagene TRANS-FACTORIAL HepG2 Assay for human Thyroid Receptor alpha (THRa1) (AID 2283014). A digest of the protocol: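 First, HepG2 cells receive multiple GAL4-UAS reporter units and the chimeric receptor. They are then dosed for 24 h, after which RNA is reverse-transcribed, amplified, labelled, HpaI-cut and sized by capillary electrophoresis; gain relative to DMSO is scored.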
human Thyroid Receptor alpha (THRa1), THRA (gene 7067), sequence (P10827 whole entry, looked up, the tested form may be a part): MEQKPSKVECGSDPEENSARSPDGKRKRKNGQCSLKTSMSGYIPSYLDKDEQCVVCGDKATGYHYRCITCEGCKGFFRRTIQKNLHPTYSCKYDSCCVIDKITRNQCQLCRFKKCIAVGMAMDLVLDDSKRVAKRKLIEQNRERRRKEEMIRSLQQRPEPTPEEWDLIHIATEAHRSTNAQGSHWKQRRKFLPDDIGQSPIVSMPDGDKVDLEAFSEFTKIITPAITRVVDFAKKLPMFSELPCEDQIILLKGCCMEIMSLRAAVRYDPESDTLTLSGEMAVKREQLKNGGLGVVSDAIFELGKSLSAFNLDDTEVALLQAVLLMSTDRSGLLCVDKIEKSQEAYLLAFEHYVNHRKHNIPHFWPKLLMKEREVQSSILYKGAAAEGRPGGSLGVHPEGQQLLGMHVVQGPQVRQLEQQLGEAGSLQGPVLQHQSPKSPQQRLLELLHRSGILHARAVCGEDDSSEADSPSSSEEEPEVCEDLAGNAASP
Turning to `CCCCCCCCCCC=CC#N`, the call was inactive.
The same measure, in the same setting: the result for `Cc1cccc(N(C)C(=S)Oc2ccc3ccccc3c2)c1` reads “inactive”; that for `COc1ccc([C@@H]2CC(=O)c3c(O)cc(O[C@@H]4O[C@H](CO[C@@H]5O[C@@H](C)[C@H](O)[C@@H](O)[C@H]5O)[C@@H](O)[C@H](O)[C@H]4O)cc3O2)cc1OC`, “inactive”; that for `NNC(=O)c1cccc(C(=O)NN)c1`, “inactive”.
On to `CN(C)c1ccc(C(=N)c2ccc(N(C)C)cc2)cc1`, for which the result was inactive.
Same read-out and setting: as for `CC=CC(F)(F)C(F)(F)C(F)(F)F`, the entry is “inactive”; as for `CC1(C)O[C@@H]2C[C@H]3[C@@H]4C[C@H](F)C5=CC(=O)CC[C@]5(C)[C@H]4[C@@H](O)C[C@]3(C)[C@]2(C(=O)CO)O1`, “inactive”; as for `CC(CC=O)CCCC(C)(C)O` (configuration not stated), “inactive”.
As for `Cc1cccc(C(=O)O)c1`, the call was inactive.
Regarding `CC(C)(C)C(=O)C=Cc1ccc(Cl)cc1`, the call was inactive.
On the same count and under the same terms, as for `CCOC(=O)Cc1cccc2ccccc12`, the entry is “inactive”.
On the same count and under the same terms, as for `CC=CCO`, the entry is “inactive”; as for `OCCN(CCO)c1ccccc1`, “inactive”.
As for `O=P(O)(O)Oc1ccccc1`, the AC50 is 8.7 µM (active).
In the case of `CC(C)c1ccc2cc(C(C)C)ccc2c1`, the call was inactive.
On the same count and under the same terms, the result for `O=C(O)CCCCCCCCCC(=O)O` reads “inactive”; that for `CC(=O)[C@@]1(O)CC[C@H]2[C@@H]3C[C@H](C)C4=CC(=O)C=C[C@]4(C)[C@@]3(F)[C@@H](O)C[C@@]21C`, “inactive”; that for `C1=CCCC1`, “inactive”.
For the compound `Cc1cc(C)c(C)c(O)c1`, the compound was classed as inactive.
As for `COc1c2ccoc2cc2oc(=O)ccc12`, the result was inactive.
`C=CC(=O)OCCOC(=O)C=C`: the AC50 was 26.9 µM (active).
As for `C1=Cc2ccccc2C1`, the call was inactive.
Consider `CC1(C)O[C@@H]2C[C@H]3[C@@H]4C[C@H](F)C5=CC(=O)C=C[C@]5(C)[C@@]4(F)[C@@H](O)C[C@]3(C)[C@]2(C(=O)CO)O1`, for which the compound was classed as inactive.
Same read-out and setting: the result for `CCCCCCCCCCOC(C)=O` reads “inactive”; that for `ON(Cc1ccccc1)Cc1ccccc1`, “inactive”.
On the same count and under the same terms, as for `CCCCCCCCCCc1ccccc1`, the entry is “inactive”; as for `Cc1cc(=O)n(-c2ccccc2)n1C`, “inactive”; as for `COC(=O)c1c(C)cc(O)c(C)c1O`, “inactive”.
Regarding `CC(=O)C=CC1C(C)=CCC(C)C1(C)C` (configuration not stated), the compound was classed as inactive.
Consider `Cc1cc(C)c(C)c(C)c1`, for which the result was inactive.
Take `CCOc1ccc(N)c([N+](=O)[O-])c1`: the compound was called inactive.
In the case of `CC(C)C1=CC2=CC[C@@H]3[C@](C)(CCC[C@@]3(C)C(=O)O)[C@H]2CC1`, the compound was called inactive.
As to `O=C1CCCCCN1SSN1CCCCCC1=O`, the compound was classed as inactive.
For the compound `CC(C)=CCCC(C)C=O` (configuration not stated), the compound was called inactive.
As for `CCC(C)OC(=O)c1ccc(O)cc1` (configuration not stated), the outcome was inactive.
Same read-out and setting: the result for `CCCC(C)CCC(C)=O` (configuration not stated) reads “inactive”.
